# According to PubChem BioAssay:
# Activity calls are given as the source filed them. Unless noted, no rule for the calls is given here.
# Columns and labels:
# [1] = anti-His antibody binders, primary screen, artefact control for SMM control protein annotation, biochemical, small-molecule microarray, 635 nm fluorescence (AID 1128); conditions: anti-His Alexa647 antibody binding, higher = more signal;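 also: score merges feature fluorescence with signal-to-noise for each printed compound spot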
# [2] = tested on: Human papillomavirus type 1a E7 protein (residues 1-88); test: HPV1a E7 small-molecule binders, primary screen, biochemical, small-molecule microarray, residues 1-88, 635 nm (AID 1129); conditions: small-molecule microarray binding, fluorescence 635 nm; higher = more signal
# [3] = target: Focal adhesion kinase 1 (Homo sapiens) (UniProt Q05397); test: small-molecule microarray binders of FAK, primary screen, biochemical, 635/667 nm fluorescence, BSA, DTT (AID 1130); conditions: PTK2 binding, 635 nm fluorescence, higher = more signal;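 also: composite of spot emission at 667 nm and signal to noise over triplicate slides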
# [4] = tested on: Fibrinogen (Alexa647-labelled); test: fibrinogen binders on compound microarrays, profiling panel, artefact control for SMM control-protein annotation, biochemical, small-molecule microarray, 635/667 nm fluorescence (AID 1131); conditions: fibrinogen-A647 binding fluorescence, higher = more signal;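 also: z-score merges 667 nm fluorescence with per-spot signal-to-noise over triplicate slides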
# [5] = target: Follistatin (Homo sapiens) (UniProt P19883); test: follistatin binders on small-molecule microarrays, primary screen, biochemical, small-molecule microarray, 635/667 nm fluorescence (AID 1132); conditions: FST binding, 635 nm fluorescence, higher = more signal
# [6] = target: Fibroblast growth factor 2 (Homo sapiens) (UniProt P09038); test: FGF2 binders on small-molecule microarrays, primary screen, biochemical, small-molecule microarray, 635/667 nm fluorescence (AID 1133); conditions: small-molecule microarray binding, FGF2, fluorescence 635/667; higher = more signal
# [7] = mitochondrial membrane potential change in A549 cells, profiling panel, cell-based, JC-1 fluorescence, basal, 24 h, 100 nL (AID 1138); conditions: higher = more signal;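 also: A549 lung adenocarcinoma cells under basal conditions with no added stimulus; test concentration not given here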
# Lefty1 = Lefty1 binders on small-molecule microarrays, primary screen, biochemical, small-molecule microarray, 635/667 nm fluorescence (AID 1139); conditions: small-molecule microarray binding, fluorescence 635/667; higher = more signal
# [8] = tested on: wheat germ agglutinin (Triticum aestivum), Alexa647-labelled; test: wheat germ agglutinin binders on compound microarrays, profiling panel, artefact control for SMM control-protein annotation, biochemical, small-molecule microarray, 635/667 nm fluorescence (AID 1140); conditions: WGA-A647 binding, 635 nm fluorescence, higher = more signal;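 also: score merges 667 nm feature emission with signal to noise over triplicate slides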
# [9] = target: Luciferin 4-monooxygenase (Photinus pyralis) (UniProt P08659); test: firefly luciferase enzyme inhibitors, primary screen, biochemical, luminescence, purified enzyme, 2006 set (AID 1141); conditions: SteadyGlo luminescence, 30 min, higher = more signal, called active from +8 up or from −8 down;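 also: cell-free assay with purified firefly luciferase at 100 ng per well in PBS; test concentration not given here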
# [10] = tested on: Wnt5a (protein binding on small-molecule microarray); test: Wnt5a binders on small-molecule microarray, primary screen, biophysical, 635/667 nm fluorescence (AID 1142); conditions: 635 nm fluorescence, higher = more signal;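 also: fluorescence read at 667 nm with signal to noise per printed feature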
# [11] = cell viability in Huh7 cells, primary screen, cytotoxicity control for HCV replication inhibitor project, CellTiter-Glo luminescence, basal, 48 h (AID 1143); conditions: Huh7 HCV replicon, higher = more signal, called active from +8 up or from −8 down;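 also: Huh7 hepatoma cells carrying a hepatitis C replication reporter with no stimulus; test concentration not given here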
# [12] = P. aeruginosa biofilm formation inhibitors, primary screen, PAO1 strain, BacTiter-Glo luminescence, LB-PBS (AID 1144); conditions: 12 h, higher = more signal
# [13] = CREB reporter modulators without forskolin, primary screen, cell-based, PC12, CRE-LacZ reporter, unstimulated (AID 1145); conditions: no forskolin, luminescence, 4.5 h, higher = more signal, called active from +8 up or from −8 down
# [14] = CREB reporter modulators under forskolin, primary screen, cell-based, PC12, CRE-LacZ reporter, forskolin-stimulated (AID 1146); conditions: luminescence, 4.5 h, higher = more signal, called active from +8 up or from −8 down;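 also: PC12 cells with 6xCRE LacZ reporter stimulated by forskolin 10 µM; beta-galactosidase reporter signal reflecting CREB driven transcription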
# [15] = target: Streptavidin (Streptomyces avidinii) (UniProt P22629); test: streptavidin binders on small-molecule microarray, primary screen, artefact control for SMM compound annotation, biophysical, 635/667 nm fluorescence (AID 1147); conditions: streptavidin binding, higher = more signal;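 also: signal reflects streptavidin binding to arrayed compounds as a control protein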
# [16] = small-molecule binders of probe aInhba, primary screen, biochemical, small-molecule microarray, 635/667 nm fluorescence (AID 1148); conditions: higher = more signal;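 also: score merges 667nm spot fluorescence with signal-to-noise for antibody binding to printed compounds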
# Torsin-1A (Homo sapiens) [17] = target: Torsin-1A (Homo sapiens) (UniProt O14656); test: torsin A binders from cell lysate, primary screen, small-molecule microarray, wild-type, 635/667 nm (AID 1149); conditions: COS7 hTOR1A-WT lysate, 635 nm fluorescence, higher = more signal
# Torsin-1A (Homo sapiens) [18] = target: Torsin-1A (Homo sapiens) (UniProt O14656); test: small-molecule binders of mutant TOR1A in lysate, primary screen, cell lysate, small-molecule microarray, COS7 lysate, 635/667 nm fluorescence (AID 1150); conditions: COS7 hTOR1A mutant lysate, 635 nm fluorescence, higher = more signal;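 also: score pools 667 nm emission and signal to noise measuring lysate protein binding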
# [19] = tested on: Sonic hedgehog protein (Shh); test: small-molecule binders of Shh protein, primary screen, biochemical, small-molecule microarray, 635/667 nm fluorescence (AID 1151); conditions: small-molecule microarray binding, 635 nm fluorescence; higher = more signal;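 also: Shh protein binding to compounds spotted on small-molecule microarray slides; score combines spot fluorescence intensity with signal-to-noise across triplicate slides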
# Chain of Fibroblast growth factor 2 (Homo sapiens) (P09038 whole entry, looked up): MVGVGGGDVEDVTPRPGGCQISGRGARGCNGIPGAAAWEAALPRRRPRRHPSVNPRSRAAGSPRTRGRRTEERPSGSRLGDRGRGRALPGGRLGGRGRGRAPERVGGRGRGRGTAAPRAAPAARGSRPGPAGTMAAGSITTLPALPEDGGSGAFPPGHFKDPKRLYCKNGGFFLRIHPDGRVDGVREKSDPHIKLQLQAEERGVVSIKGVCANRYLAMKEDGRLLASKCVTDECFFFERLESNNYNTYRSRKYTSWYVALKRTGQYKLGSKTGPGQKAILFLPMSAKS
# Chain of Luciferin 4-monooxygenase (Photinus pyralis) (P08659 whole entry, looked up): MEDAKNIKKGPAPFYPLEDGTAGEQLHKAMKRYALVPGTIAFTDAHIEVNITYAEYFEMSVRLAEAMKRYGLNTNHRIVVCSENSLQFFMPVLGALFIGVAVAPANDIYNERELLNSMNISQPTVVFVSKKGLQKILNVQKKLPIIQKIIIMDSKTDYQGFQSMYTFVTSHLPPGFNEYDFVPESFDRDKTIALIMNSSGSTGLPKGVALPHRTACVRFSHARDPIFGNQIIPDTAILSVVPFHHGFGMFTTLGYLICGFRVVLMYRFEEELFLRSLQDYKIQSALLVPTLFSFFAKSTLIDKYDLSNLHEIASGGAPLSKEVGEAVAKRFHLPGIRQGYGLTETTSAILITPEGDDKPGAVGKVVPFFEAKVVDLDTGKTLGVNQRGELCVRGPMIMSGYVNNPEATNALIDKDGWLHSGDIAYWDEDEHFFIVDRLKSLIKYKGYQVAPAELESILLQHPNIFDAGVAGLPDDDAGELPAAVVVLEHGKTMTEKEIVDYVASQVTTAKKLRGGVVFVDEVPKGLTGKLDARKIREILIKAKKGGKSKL
# Chain of Torsin-1A (Homo sapiens) (O14656 whole entry, looked up): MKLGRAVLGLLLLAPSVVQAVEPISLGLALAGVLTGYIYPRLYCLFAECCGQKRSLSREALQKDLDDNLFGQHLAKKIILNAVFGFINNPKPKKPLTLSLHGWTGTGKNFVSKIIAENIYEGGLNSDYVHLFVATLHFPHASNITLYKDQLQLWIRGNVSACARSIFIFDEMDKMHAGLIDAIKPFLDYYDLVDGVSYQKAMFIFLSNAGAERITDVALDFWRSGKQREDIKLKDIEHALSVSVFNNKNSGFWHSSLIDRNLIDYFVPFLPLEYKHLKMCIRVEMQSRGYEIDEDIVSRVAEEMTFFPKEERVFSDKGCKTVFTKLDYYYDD
# Chain of Follistatin (Homo sapiens) (P19883 whole entry, looked up): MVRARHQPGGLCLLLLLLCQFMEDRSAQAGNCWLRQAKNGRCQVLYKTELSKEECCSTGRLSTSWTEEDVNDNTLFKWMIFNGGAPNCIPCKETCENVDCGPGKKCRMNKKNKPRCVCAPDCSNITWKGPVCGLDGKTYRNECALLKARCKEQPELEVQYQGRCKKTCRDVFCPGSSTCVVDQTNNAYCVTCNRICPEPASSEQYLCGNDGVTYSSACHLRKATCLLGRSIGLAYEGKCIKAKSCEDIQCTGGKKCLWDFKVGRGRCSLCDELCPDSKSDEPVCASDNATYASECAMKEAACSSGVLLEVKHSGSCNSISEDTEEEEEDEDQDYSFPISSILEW
# Chain of Focal adhesion kinase 1 (Homo sapiens) (Q05397 whole entry, looked up): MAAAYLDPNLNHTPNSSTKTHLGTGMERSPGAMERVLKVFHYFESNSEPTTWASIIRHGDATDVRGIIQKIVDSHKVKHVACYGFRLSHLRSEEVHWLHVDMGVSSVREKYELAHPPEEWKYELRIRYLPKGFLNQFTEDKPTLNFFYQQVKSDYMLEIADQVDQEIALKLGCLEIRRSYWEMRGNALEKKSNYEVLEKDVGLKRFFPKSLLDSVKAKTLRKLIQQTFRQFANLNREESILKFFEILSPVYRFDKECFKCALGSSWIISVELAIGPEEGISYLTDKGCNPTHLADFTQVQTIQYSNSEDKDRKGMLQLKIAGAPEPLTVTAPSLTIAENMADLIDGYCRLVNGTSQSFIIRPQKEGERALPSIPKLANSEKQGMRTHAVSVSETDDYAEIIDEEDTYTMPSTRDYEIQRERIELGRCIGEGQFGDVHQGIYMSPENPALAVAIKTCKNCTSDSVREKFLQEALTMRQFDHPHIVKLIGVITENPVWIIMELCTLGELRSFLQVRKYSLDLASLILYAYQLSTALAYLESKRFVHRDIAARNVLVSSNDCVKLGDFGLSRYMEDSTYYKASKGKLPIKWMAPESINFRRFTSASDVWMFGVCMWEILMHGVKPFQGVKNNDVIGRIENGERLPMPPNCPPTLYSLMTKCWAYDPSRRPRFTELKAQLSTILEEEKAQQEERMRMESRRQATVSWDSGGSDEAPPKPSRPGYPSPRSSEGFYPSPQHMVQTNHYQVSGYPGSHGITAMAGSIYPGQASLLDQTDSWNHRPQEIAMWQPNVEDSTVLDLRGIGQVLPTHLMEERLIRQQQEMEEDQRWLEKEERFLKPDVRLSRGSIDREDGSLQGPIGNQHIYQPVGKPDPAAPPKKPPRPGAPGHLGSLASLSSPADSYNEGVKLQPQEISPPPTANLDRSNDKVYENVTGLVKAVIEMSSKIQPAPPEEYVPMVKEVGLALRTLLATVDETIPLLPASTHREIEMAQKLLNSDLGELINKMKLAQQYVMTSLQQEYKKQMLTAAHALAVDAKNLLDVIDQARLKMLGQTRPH
# Chain of Streptavidin (Streptomyces avidinii) (P22629 whole entry, looked up): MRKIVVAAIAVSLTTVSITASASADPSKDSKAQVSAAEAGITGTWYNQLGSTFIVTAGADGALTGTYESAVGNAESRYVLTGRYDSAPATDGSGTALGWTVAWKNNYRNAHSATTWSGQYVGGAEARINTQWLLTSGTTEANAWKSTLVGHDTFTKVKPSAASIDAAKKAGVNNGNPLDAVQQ
SMILES,composite z-score [1],composite z-score [2],composite z-score [3],composite z-score [4],composite z-score [5],composite z-score [6],z-score [7],composite z-score (Lefty1),composite z-score [8],z-score [9],composite z-score [10],z-score [11],z-score [12],z-score [13],z-score [14],composite z-score [15],composite z-score [16],composite z-score (Torsin-1A (Homo sapiens) [17]),composite z-score (Torsin-1A (Homo sapiens) [18]),composite z-score [19]
C=C(/C(=C/C[C@@H](OC(=O)c1ccncc1)c1ccc(OCCO)cc1)c1cc(C(=O)OC)ccc1OC)C(C)C,0.217,1.19,-0.4,0.135,0.623,0.417,0.628,0.632,0.592,-0.467 (inactive),0.308,-1.79 (inactive),-0.745 (inactive),2.06 (inactive),0.96 (inactive),0.747,-0.271,0.0376,0.266,1.7
CC(=O)NCCCC[C@@H]1NC(=O)[C@@H]2C[C@H](C(=O)O)[C@H](c3ccc(O)cc3)N2C1=O,2.07,-1.12,-0.58,-0.408,-0.893,-1.15,-0.61,-1.71,-0.885,0.75 (inactive),-0.734,0.454 (inactive),-0.646 (inactive),-0.679 (inactive),0.407 (inactive),-1.04,-0.335,-2.46,-2.19,-0.96
CN(C)CCCNC(=O)[C@@]1(C)c2ccccc2C(=O)N(Cc2cc(C(F)(F)F)cc(C(F)(F)F)c2)[C@H]1c1ccc(CO)cc1,-0.216,-0.446,-0.24,-2.28,-0.775,-0.762,-0.0872,-1.03,-0.973,0.386 (inactive),-0.284,-4.27 (inactive),-0.391 (inactive),0.234 (inactive),-0.227 (inactive),-0.95,0.0275,-0.639,-0.774,-0.584
C#CCNC(=O)[C@H](Cc1ccccc1)NC(=O)[C@@H](N=[N+]=[N-])C(C)C,0.141,0.873,0.146,0.694,0.127,0.524,0.332,0.343,0.349,-0.66 (inactive),0.0696,-0.0943 (inactive),0.0632 (inactive),0.0918 (inactive),-0.462 (inactive),-0.0247,-0.025,0.0696,0.892,0.539
CO[C@H]1O[C@H](CO)[C@@H](OC(=O)c2ccc(Br)cc2)[C@@H]2OC(=O)[C@@H](Cc3ccc4ccccc4c3)C/C=C/C[C@H](Cc3ccc4ccccc4c3)C(=O)O[C@@H]12,1.4,1.2,0.337,-0.216,0.395,-0.311,1.59,-0.345,0.691,-1.28 (inactive),0.18,-2.88 (inactive),0.4 (inactive),0.139 (inactive),-0.433 (inactive),0.48,-0.103,0.0121,0.625,-0.219
[N-]=[N+]=Nc1ccccc1[C@H]1OC(c2ccc(OCCCO)cc2)=N[C@@]1(CCS(=O)(=O)c1ccccc1)C(=O)N1CCCCC1,2.65,1.23,0.944,0.989,0.83,-0.0535,-1.11,-0.0647,1.27,-11.7 (active),0.375,-4.28 (inactive),-1.21 (inactive),0.47 (inactive),-0.993 (inactive),1.89,0.153,0.456,1.01,-0.678
COc1ccc(NC(=O)O[C@H]2[C@H](OC(=O)Nc3ccc4c(c3)OCO4)[C@@H](OC(=O)Nc3ccc4c(c3)OCO4)[C@@H](OC)O[C@@H]2CO)cc1,1.34,1.25,0.316,0.922,1.16,0.802,-0.669,0.598,0.943,-4.27 (inactive),0.201,-3.73 (inactive),-0.488 (inactive),1.85 (inactive),-0.559 (inactive),1.38,0.277,0.812,1.27,1.27
CCOC(=O)C[C@H]1[C@H](OC(=O)c2ccc(-c3ccccc3)cc2)[C@@H](NC(=O)c2ccc3ccccc3n2)c2cc(OCCCO)ccc2N1C(=O)c1ccccc1,1.14,1,0.059,0.702,0.779,0.736,-0.332,0.815,0.262,0.371 (inactive),0.111,-0.727 (inactive),0.306 (inactive),-0.477 (inactive),-0.169 (inactive),0.968,0.109,0.448,0.397,0.861
COc1cc(CO)cc(I)c1O[C@H]1C=C(C(=O)NCCO)C[C@@H](N(CC2CCCCC2)C(=O)c2ccc(C(F)(F)F)cc2)[C@@H]1O,0.0463,0.621,0.0469,0.367,0.578,0.12,0.53,0.784,0.193,-0.795 (inactive),-0.0143,-0.494 (inactive),-0.312 (inactive),2.57 (inactive),-1.22 (inactive),-0.0411,-0.0403,0.0494,0.0547,1.23
Cc1ccc(S[C@]2(C(=O)NCC(F)(F)F)CC(=O)N(Cc3ccccc3)[C@@H]2c2ccc(CO)cc2)cc1,-0.951,0.389,-0.0414,-1.16,-0.739,-0.683,-0.483,-0.758,-0.693,0.519 (inactive),-0.264,-4.85 (inactive),-0.485 (inactive),0.829 (inactive),0.906 (inactive),-1.23,0.0171,-0.2,-0.238,-0.243
COC(=O)C[C@H]1O[C@]2(C(=O)N(C)c3ccccc32)[C@@H](C)[C@@H]1[Si](C)(C)c1ccc(C)cc1,0.522,1.12,0.342,0.343,0.498,0.148,0.557,0.818,0.255,-0.507 (inactive),0.139,-3.88 (inactive),0.92 (inactive),1.31 (inactive),-0.73 (inactive),0.0785,-0.0403,0.559,0.346,0.763
CN1C(=O)C2C=CC(C(O)c3c(F)cccc3Cl)N(Nc3ccccc3)C2C1=O (stereo not given),-0.0126,-0.105,0.464,0.978,1.03,-0.166,1.14,-0.309,1.05,0.565 (inactive),0.438,1.01 (inactive),0.402 (inactive),0.433 (inactive),0.928 (inactive),1.53,0.0374,-0.353,-0.562,-0.206
